Test results taken from PubChem BioAssay.
Activity calls are given as the source filed them. Unless noted, how the calls were made is not given here.

Columns and labels:
[1] = compounds binding Alexa647 anti-His antibody – biochemical, small-molecule microarray, 635 nm fluorescence, artefact control for SMM control protein annotation, primary screen (AID 1128); details: higher = more signal;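 further: score merges feature fluorescence with signal-to-noise for each printed compound spot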
[2] = test system: Human papillomavirus type 1a E7 protein (residues 1-88); assay: HPV1a E7 small-molecule binders, primary screen, biochemical, small-molecule microarray, residues 1-88, 635 nm (AID 1129); details: small-molecule microarray binding, fluorescence 635 nm; higher = more signal
[3] = biological target: Focal adhesion kinase 1 (Homo sapiens) (UniProt Q05397); assay: PTK2 protein binding on printed compound slides – biochemical, small-molecule microarray, 635/667 nm fluorescence, BSA, DTT, primary screen (AID 1130); details: 635 nm fluorescence, higher = more signal;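 further: composite of spot emission at 667 nm and signal to noise over triplicate slides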
Sequence of Focal adhesion kinase 1 (Homo sapiens) (Q05397 whole entry, looked up): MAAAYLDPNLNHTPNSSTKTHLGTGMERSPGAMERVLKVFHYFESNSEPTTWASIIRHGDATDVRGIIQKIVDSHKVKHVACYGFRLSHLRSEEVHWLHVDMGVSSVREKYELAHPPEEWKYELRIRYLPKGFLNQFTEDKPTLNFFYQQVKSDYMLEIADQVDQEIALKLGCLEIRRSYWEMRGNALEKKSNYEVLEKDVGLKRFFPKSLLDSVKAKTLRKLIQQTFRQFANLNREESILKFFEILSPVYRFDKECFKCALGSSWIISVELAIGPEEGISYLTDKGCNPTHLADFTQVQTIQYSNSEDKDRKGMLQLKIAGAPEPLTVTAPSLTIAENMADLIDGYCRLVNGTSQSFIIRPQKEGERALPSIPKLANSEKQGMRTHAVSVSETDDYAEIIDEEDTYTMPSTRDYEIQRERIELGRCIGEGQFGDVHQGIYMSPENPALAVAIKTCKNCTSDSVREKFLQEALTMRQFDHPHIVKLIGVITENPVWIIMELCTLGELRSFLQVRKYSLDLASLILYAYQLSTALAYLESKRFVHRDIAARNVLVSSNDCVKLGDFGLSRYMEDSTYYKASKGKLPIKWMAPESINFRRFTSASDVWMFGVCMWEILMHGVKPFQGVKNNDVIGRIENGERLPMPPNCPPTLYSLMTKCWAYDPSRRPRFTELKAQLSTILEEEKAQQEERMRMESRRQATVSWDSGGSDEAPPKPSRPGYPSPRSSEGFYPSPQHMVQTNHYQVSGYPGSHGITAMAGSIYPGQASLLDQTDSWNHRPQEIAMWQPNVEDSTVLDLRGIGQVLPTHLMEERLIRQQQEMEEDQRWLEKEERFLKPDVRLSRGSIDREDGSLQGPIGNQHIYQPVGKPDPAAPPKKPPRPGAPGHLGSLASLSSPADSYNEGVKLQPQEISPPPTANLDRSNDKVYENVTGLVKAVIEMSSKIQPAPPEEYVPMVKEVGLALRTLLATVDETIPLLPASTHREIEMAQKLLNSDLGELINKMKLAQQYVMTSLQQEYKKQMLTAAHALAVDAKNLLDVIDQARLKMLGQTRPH

[4] = test system: Fibrinogen (Alexa647-labelled); assay: Alexa647-fibrinogen binding to printed small molecules – biochemical, small-molecule microarray, 635/667 nm fluorescence, artefact control for SMM control-protein annotation, profiling panel (AID 1131); details: fibrinogen-A647 binding fluorescence, higher = more signal;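 further: z-score merges 667 nm fluorescence with per-spot signal-to-noise over triplicate slides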
[5] = biological target: Follistatin (Homo sapiens) (UniProt P19883); assay: FST protein binding to printed compounds – biochemical, small-molecule microarray, 635/667 nm fluorescence, primary screen (AID 1132); details: 635 nm fluorescence, higher = more signal
Sequence of Follistatin (Homo sapiens) (P19883 whole entry, looked up): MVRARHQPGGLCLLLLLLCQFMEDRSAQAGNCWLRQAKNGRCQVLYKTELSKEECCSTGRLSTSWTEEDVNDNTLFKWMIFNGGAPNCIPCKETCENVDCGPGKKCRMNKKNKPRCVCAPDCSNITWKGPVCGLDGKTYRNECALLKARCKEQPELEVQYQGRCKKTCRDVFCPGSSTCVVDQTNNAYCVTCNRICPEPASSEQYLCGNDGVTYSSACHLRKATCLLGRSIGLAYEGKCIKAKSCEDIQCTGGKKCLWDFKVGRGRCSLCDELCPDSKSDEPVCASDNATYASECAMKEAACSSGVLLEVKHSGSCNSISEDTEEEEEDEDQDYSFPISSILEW

[6] = biological target: Fibroblast growth factor 2 (Homo sapiens) (UniProt P09038); assay: basic fibroblast growth factor binding to printed compounds – biochemical, small-molecule microarray, 635/667 nm fluorescence, primary screen (AID 1133); details: FGF2, fluorescence 635/667, higher = more signal
Sequence of Fibroblast growth factor 2 (Homo sapiens) (P09038 whole entry, looked up): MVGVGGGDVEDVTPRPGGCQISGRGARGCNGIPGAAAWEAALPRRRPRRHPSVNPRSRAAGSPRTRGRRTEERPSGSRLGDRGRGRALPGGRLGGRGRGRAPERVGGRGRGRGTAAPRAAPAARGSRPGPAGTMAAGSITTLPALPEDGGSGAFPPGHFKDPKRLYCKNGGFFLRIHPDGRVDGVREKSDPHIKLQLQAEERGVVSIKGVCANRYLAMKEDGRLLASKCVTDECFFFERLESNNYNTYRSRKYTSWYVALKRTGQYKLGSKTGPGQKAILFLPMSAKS

[7] = JC-1 mitochondrial potential readout, lung cancer cells – cell-based, A549, JC-1 fluorescence, basal, 24 h, 100 nL, profiling panel (AID 1138); details: higher = more signal;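 further: A549 lung adenocarcinoma cells under basal conditions with no added stimulus; test concentration not given here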
Lefty1 = Lefty1 protein binding to printed compounds – biochemical, small-molecule microarray, 635/667 nm fluorescence, primary screen (AID 1139); details: fluorescence 635/667, higher = more signal
[8] = test system: wheat germ agglutinin (Triticum aestivum), Alexa647-labelled; assay: Alexa647-WGA lectin binding to printed small molecules – biochemical, small-molecule microarray, 635/667 nm fluorescence, artefact control for SMM control-protein annotation, profiling panel (AID 1140); details: WGA-A647 binding, 635 nm fluorescence, higher = more signal;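 further: score merges 667 nm feature emission with signal to noise over triplicate slides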
[9] = biological target: Luciferin 4-monooxygenase (Photinus pyralis) (UniProt P08659); assay: inhibition of purified Photinus pyralis luciferase – biochemical, luminescence, purified enzyme, 2006 set, primary screen (AID 1141); details: purified firefly luciferase, SteadyGlo luminescence, 30 min; higher = more signal, called active from +8 up or from −8 down;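 further: cell-free assay with purified firefly luciferase at 100 ng per well in PBS; test concentration not given here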
Sequence of Luciferin 4-monooxygenase (Photinus pyralis) (P08659 whole entry, looked up): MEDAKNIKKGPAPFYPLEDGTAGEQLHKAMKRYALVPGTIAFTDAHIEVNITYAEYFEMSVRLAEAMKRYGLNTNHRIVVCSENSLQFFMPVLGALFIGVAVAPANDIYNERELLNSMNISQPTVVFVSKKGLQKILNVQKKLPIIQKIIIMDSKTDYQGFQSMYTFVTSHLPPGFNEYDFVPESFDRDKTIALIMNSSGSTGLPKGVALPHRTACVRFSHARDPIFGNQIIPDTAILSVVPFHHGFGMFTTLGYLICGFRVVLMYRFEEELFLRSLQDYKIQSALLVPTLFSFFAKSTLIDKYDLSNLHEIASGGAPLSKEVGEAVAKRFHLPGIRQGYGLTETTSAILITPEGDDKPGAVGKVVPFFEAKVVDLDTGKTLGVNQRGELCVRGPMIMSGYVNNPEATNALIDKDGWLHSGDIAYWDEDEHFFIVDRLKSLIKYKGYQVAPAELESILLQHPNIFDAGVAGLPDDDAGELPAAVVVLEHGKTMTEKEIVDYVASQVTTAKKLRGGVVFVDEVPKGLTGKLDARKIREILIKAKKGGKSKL

[10] = test system: Wnt5a (protein binding on small-molecule microarray); assay: small molecules binding Wnt5a protein – biophysical, small-molecule microarray, 635/667 nm fluorescence, primary screen (AID 1142); details: 635 nm fluorescence, higher = more signal;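 further: fluorescence read at 667 nm with signal to noise per printed feature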
[11] = ATP-based viability of Huh7 replicon cells – cell-based, CellTiter-Glo luminescence, basal, 48 h, cytotoxicity control for HCV replication inhibitor project, primary screen (AID 1143); details: higher = more signal, called active from +8 up or from −8 down;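 further: Huh7 hepatoma cells carrying a hepatitis C replication reporter with no stimulus; test concentration not given here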
[12] = Pseudomonas biofilm growth suppression – PAO1 strain, BacTiter-Glo luminescence, LB-PBS, primary screen (AID 1144); details: P. aeruginosa PAO1 biofilm, 12 h, higher = more signal
[13] = basal CRE-LacZ reporter activity in PC12 – cell-based, unstimulated, primary screen (AID 1145); details: no forskolin, luminescence, 4.5 h, higher = more signal, called active from +8 up or from −8 down
[14] = forskolin-driven CRE-LacZ activity in PC12 – cell-based, CRE-LacZ reporter, forskolin-stimulated, primary screen (AID 1146); details: luminescence, 4.5 h, higher = more signal, called active from +8 up or from −8 down;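 further: PC12 cells with 6xCRE LacZ reporter stimulated by forskolin 10 µM; beta-galactosidase reporter signal reflecting CREB driven transcription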
[15] = biological target: Streptavidin (Streptomyces avidinii) (UniProt P22629); assay: compounds binding control protein streptavidin – biophysical, small-molecule microarray, 635/667 nm fluorescence, artefact control for SMM compound annotation, primary screen (AID 1147); details: higher = more signal;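 further: signal reflects streptavidin binding to arrayed compounds as a control protein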
Sequence of Streptavidin (Streptomyces avidinii) (P22629 whole entry, looked up): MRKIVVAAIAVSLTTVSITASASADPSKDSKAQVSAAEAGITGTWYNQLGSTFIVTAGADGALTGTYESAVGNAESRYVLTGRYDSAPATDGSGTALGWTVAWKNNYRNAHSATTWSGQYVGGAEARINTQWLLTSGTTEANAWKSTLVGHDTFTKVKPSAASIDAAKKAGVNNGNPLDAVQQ

[16] = probe aInhba binding on compound microarray – biochemical, small-molecule microarray, 635/667 nm fluorescence, primary screen (AID 1148); details: higher = more signal;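 further: score merges 667nm spot fluorescence with signal-to-noise for antibody binding to printed compounds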
Torsin-1A (Homo sapiens) [17] = biological target: Torsin-1A (Homo sapiens) (UniProt O14656); assay: TOR1A wild-type binding on microarray – cell lysate, small-molecule microarray, lysate, 635/667 nm, primary screen (AID 1149); details: COS7 hTOR1A-WT lysate, 635 nm fluorescence, higher = more signal
Sequence of Torsin-1A (Homo sapiens) (O14656 whole entry, looked up): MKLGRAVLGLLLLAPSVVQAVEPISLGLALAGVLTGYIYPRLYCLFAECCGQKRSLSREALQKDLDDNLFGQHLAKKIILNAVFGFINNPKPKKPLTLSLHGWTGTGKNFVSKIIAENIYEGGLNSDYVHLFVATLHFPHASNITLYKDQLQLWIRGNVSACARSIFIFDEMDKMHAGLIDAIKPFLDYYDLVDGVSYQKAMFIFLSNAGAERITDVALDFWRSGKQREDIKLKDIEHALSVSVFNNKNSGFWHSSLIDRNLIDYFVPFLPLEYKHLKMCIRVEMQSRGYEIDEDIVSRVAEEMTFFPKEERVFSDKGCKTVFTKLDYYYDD

Torsin-1A (Homo sapiens) [18] = biological target: Torsin-1A (Homo sapiens) (UniProt O14656); assay: torsin A mutant lysate binding on microarrays – cell lysate, small-molecule microarray, COS7 lysate, 635/667 nm fluorescence, primary screen (AID 1150); details: COS7 hTOR1A mutant lysate, 635 nm fluorescence, higher = more signal;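 further: score pools 667 nm emission and signal to noise measuring lysate protein binding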
[19] = test system: Sonic hedgehog protein (Shh); assay: Sonic hedgehog microarray binding compounds – biochemical, small-molecule microarray, 635/667 nm fluorescence, primary screen (AID 1151); details: 635 nm fluorescence, higher = more signal;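 further: Shh protein binding to compounds spotted on small-molecule microarray slides; score combines spot fluorescence intensity with signal-to-noise across triplicate slides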

| SMILES | composite z-score [1] | composite z-score [2] | composite z-score [3] | composite z-score [4] | composite z-score [5] | composite z-score [6] | z-score [7] | composite z-score (Lefty1) | composite z-score [8] | z-score [9] | composite z-score [10] | z-score [11] | z-score [12] | z-score [13] | z-score [14] | composite z-score [15] | composite z-score [16] | composite z-score (Torsin-1A (Homo sapiens) [17]) | composite z-score (Torsin-1A (Homo sapiens) [18]) | composite z-score [19] |
| --- | --- | --- | --- | --- | --- | --- | --- | --- | --- | --- | --- | --- | --- | --- | --- | --- | --- | --- | --- | --- |
| O=C1NC(=O)C2C1C=CC(C(O)c1ccc3c(c1)OCO3)N2Nc1ccccn1 (stereo not given) | 0.942 | 0.256 | 0.0543 | 0.646 | 1.32 | 0.133 | 0.992 | 0.146 | 1.01 | -0.716 (inactive) | 0.141 | -0.259 (inactive) | -1.72 (inactive) | 1.01 (inactive) | 0.689 (inactive) | 0.501 | -0.203 | 0.546 | 0.05 | 0.347 |
| COC(=O)[C@@]1(Cc2ccc(OC)cc2)[C@H]2c3cc(C(=O)N4CCCC4)n(CCc4cc5ccccc5[nH]4)c3C[C@H]2CN1C(=O)c1ccccc1 | 2.2 | 1.25 | 0.832 | 0.98 | 1.18 | 0.754 | 1.3 | -0.246 | 1.05 | 1.91 (inactive) | 0.409 | -1.84 (inactive) | 0.497 (inactive) | -0.189 (inactive) | 0.375 (inactive) | 1.58 | 0.352 | 0.368 | 1.38 | -0.309 |
| COC(=O)[C@]1(CCS(=O)(=O)c2ccccc2)N=C(c2ccc(OCCCO)cc2)O[C@@H]1c1ccccc1CN=[N+]=[N-] | 1.15 | 1.23 | 1.34 | 0.954 | 1.35 | 0.807 | 0.332 | 0.293 | 0.528 | -0.587 (inactive) | 0.419 | -4.23 (inactive) | -0.32 (inactive) | 1.73 (inactive) | -1.37 (inactive) | 0.379 | 0.0655 | 1.33 | 0.69 | 0.738 |
| CC(C)C[C@@H]1NC(=O)[C@H]2C[C@@H](C(=O)NCCCCCC[N+](C)(C)C)[C@@H](c3cccc(OCCO)c3)N2C1=O | 2.76 | 0.381 | 0.125 | -1.08 | 1.43 | 1.01 | -0.525 | 0.691 | 0.432 | 0.579 (inactive) | -0.0449 | -0.192 (inactive) | -0.616 (inactive) | -0.256 (inactive) | -0.139 (inactive) | -0.368 | 0.0855 | 0.126 | 0.62 | 1.75 |
| Cc1c(NC(=O)/C(C#N)=C/C=C/c2ccccc2[N+](=O)[O-])c(=O)n(-c2ccccc2)n1C | 0.526 | 0.876 | 1.01 | 0.867 | 0.771 | 0.334 | 0.511 | 0.557 | 0.154 | -4.64 (inactive) | -0.145 | -3.01 (inactive) | 0.365 (inactive) | -0.0243 (inactive) | 25.4 (active) | 0.293 | -0.176 | 0.185 | 0.331 | 0.844 |
| CCOC(=O)C1=CC[C@@H](c2ccc([N+](=O)[O-])cc2)N(S(=O)(=O)c2ccc(C)cc2)[C@H]1c1ccccc1 | 1.89 | 1.21 | 0.471 | 0.979 | 1.01 | 0.554 | 1.26 | 0.969 | 0.695 | 1.94 (inactive) | 0.503 | -1.36 (inactive) | -0.41 (inactive) | 0.182 (inactive) | 0.147 (inactive) | 1.57 | 0.165 | 0.149 | 0.763 | 1.39 |
| CCOC(=CC(=O)OC)CC(O)c1cccc(Cl)c1 (stereo not given) | 1.83 | 1.15 | 0.702 | -0.76 | -0.23 | -0.745 | 1.32 | -0.417 | 1.22 | -0.135 (inactive) | -0.256 | -3.84 (inactive) | 0.114 (inactive) | 0.584 (inactive) | -0.216 (inactive) | -0.668 | -0.204 | 1.31 | 0.522 | -0.41 |
| CC(C)NC(=O)[C@@]1(C)c2ccccc2C(=O)N(C(C)C)[C@H]1c1ccc(CO)cc1 | -0.398 | -0.259 | 0.0394 | -0.66 | -0.75 | -0.516 | -0.413 | -1.05 | -0.465 | -0.682 (inactive) | -0.79 | 0.0942 (inactive) | -0.272 (inactive) | 0.0924 (inactive) | 0.626 (inactive) | -1.35 | -0.197 | -3.17 | -2.55 | 0.133 |
| CC1CC/C=C\[C@H]2OC34C=CCN(c5ccc6ccccc6c5)C(=O)[C@H]3N(C(CO)C(C)C)C(=O)[C@@H]4C2C(=O)O1 (stereo not given in full) | 1.22 | 0.29 | 1.33 | -1.01 | 0.136 | -0.282 | 0.254 | 0.0964 | 1.08 | -0.776 (inactive) | -0.257 | -0.0047 (inactive) | 1.27 (inactive) | -0.0939 (inactive) | -0.714 (inactive) | -0.217 | 0.0028 | -1.06 | -0.477 | 0.485 |
